Screening data as filed in PubChem BioAssay.
Pf growth 96h: Primary qHTS for delayed death inhibitors of the malarial parasite plastid, 96 hour incubation; P. falciparum luciferase reporter growth, 96 h; Potency, µM (series often up to 28.7 µM), for the others: at the highest dose activity change, negative = inhibition, usual class: inhibitors; actives 6.9% (n = 320,000); AID 504834, 2011; also: potency is read from the fitted curve at half-maximal effect; % is scaled to controls: 0 for no effect and ±100 for the full control effect
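Compounds incubated with erythrocytes infected by luciferase-expressing P. falciparum (2% hematocrit, 0.05% parasitemia final) for 96 hours, 37 C in 5% CO2. Growth inhibition scored as decreased luciferase luminescence.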
CHX counter: Cycloheximide Counterscreen for Small Molecule Inhibitors of Shiga Toxin; cell reporter, cycloheximide protein synthesis inhibition counterscreen; max response, %; actives 12% (n = 300,000); in the data active = max response mostly above about 13%, no sharp cut-off; inactive = mostly below about 14%; also: read at 38.3 µM for the half of the compounds with a filed dose; 0% is about no effect
HCV inhibitor: qHTS Assay for Inhibitors of Hepatitis C Virus (HCV); Huh7.5.1 HCVcc-Cre infection, luciferase reporter, 44 h; Potency, µM (series often up to 41.8 µM), without a hit: at the highest dose activity change, negative = inhibition, hits mostly inhibitors; actives 3.4% (n = 340,000); AID 651820, 2012; also: potency is read from the fitted curve at half-maximal effect; % is scaled to controls: 0 for no effect and ±100 for the full control effect
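Cells seeded at 1,000/well and cultured 4 h, then compounds added followed by HCVcc-Cre virus (~0.5 moi). After 44 h further culture, luciferase substrate was added, plates held 15 min at room temperature, and luminescence read for 15 sec.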
HCMV antiviral: qHTS Assay for inhibitors of the human cytomegalovirus (HCMV); AID 1259415, 2018; activity change, negative = inhibition, % at 57.5 µM; HFF cells, HCMV-luciferase reporter, 72 h; hits give low values; actives 4.5% (n = 410,000); in the data active = activity change below about -60%; inconclusive = no clear call, values can overlap the other calls; inactive = above about -39%; also: % is scaled to controls: 0 for no effect and ±100 for the full control effect
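After 16 h attachment at 37C, HFF cells received test compound and HCMV-luciferase (1 PFU/cell); reporter luminescence read 72 h later, data normalized against buffer-only and known inhibitor Salinomycin.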
Shiga toxin inh: A qHTS for Small Molecule Inhibitors of Shiga Toxin; actives 9.2% (n = 290,000); Vero cells, Shiga toxin protein synthesis inhibition reporter; inhibition, % at 38.7 µM; AID 2315, 2010; in the data active = inhibition mostly above about 28%, no sharp cut-off; inactive = mostly below about 43%; also: 0% is about no effect
Pf growth 48h: Primary qHTS for delayed death inhibitors of the malarial parasite plastid, 48 hour incubation | P. falciparum luciferase growth in erythrocytes, 48 h | Potency, µM (highest dose often 28.7 µM), inactives show top-dose activity change, negative = inhibition, usual class: inhibitors | actives 5.9% (n = 310,000) | AID 504832, 2011; also: potency is read from the fitted curve at half-maximal effect; % is scaled to controls: 0 for no effect and ±100 for the full control effect
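In quantitative HTS format, infected erythrocytes bearing luciferase-reporter parasites were treated for a single generation at 37 C. Luminescence after adding detection reagent served as the growth measure.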
An asterisk follows results filed as active; ? = inconclusive; · = not tested or not shown; [ ] = remark or other dose. A selection: hits, their analogues and other compounds. The true share with any hit is near 21%. Unless noted, calls follow the shape of the dose curve; as a rule, active = well fitted inhibition curve with a large enough effect; inconclusive = small, poorly fitted or top-dose-only effect, or another doubt; inactive = no such curve, though single readings can be large or run the other way.

SMILES	Pf growth 96h	CHX counter	HCV inhibitor	HCMV antiviral	Shiga toxin inh	Pf growth 48h
CN(C[C@H](Cc1ccccc1)N(C[C@H](CC1CCCCC1)N(CCc1ccccc1)N=O)N=O)N=O	?	1	4%	-4	-8	-2%
COc1ccc(NCc2cccn2-c2nnc(N3CCCCCC3)s2)cc1	·	·	·	-32	·	·
COc1cc2c(cc1OC)CN(C(=O)c1ccc(OC)c(S(=O)(=O)N3CCOCC3)c1)CC2	·	24*	-7%	45	38	?
CCOc1ccc(S(=O)(=O)Nc2ccc(C(=O)NCC3(N4CCCCC4)CCCCC3)cc2)cc1	1.2µM*	·	?	-8	·	3.3µM*
O=C(CCCc1nc2ccccc2s1)NCc1cccnc1	-11%	9	0%	26	-2	5%
CCOP(=O)(OCC)c1nc(-c2cccc3ccccc23)oc1N1CCCCC1	?	-4	?	57	-7	?
O=C(NNc1nc2ccc(Cl)cc2s1)c1cc(-c2cccs2)nc2ccccc12	7.4µM*	-4	-3%	87	0	?
Cn1c(CC(=O)NNC(=O)c2ccccc2[N+](=O)[O-])nc2ccccc21	-22%	·	8%	0	·	-5%
O=C(COc1ccc(F)cc1)Nc1nc(-c2ccccn2)cs1	?	·	?	-25	·	?
O=C(c1ccc(S(=O)(=O)N2CCCC2)cc1)N(c1ccc(F)cc1)C1C=CS(=O)(=O)C1 (stereo not drawn)	63%	-2	10%	-69*	33	2%
CCOc1ccc(-c2nc(-c3cccs3)c(CC(=O)O)s2)cc1OC	134%	24*	8%	-16	48	41%
CN(C)C(=O)COc1ccc(S(=O)(=O)c2ccc(OCC(=O)N(C)C)cc2)cc1	27%	-2	11%	31	18	?
CC(C)(C)c1ccc(C(=O)NCC(=O)OCc2ccc([N+](=O)[O-])cc2)cc1	0.52µM*	-4	16%	-10	-8	4%
Cc1cc2sc3ccc(C#CC4(O)CCCCC4)cc3c(=O)c2cc1C	·	·	-1%	-96*	·	·
Cc1ccc2c(c1)N(C(=O)CCC(=O)NCCCN1CCOCC1)CCO2	49%	-2	7%	45	5	49%
CN(Cc1ccccc1)C(=O)c1cccc(NC(=O)Cc2cccc([N+](=O)[O-])c2)c1	·	·	2.8µM*	?	·	·
CCOC(=O)C1(Cc2cccc(OC)c2)CCN(Cc2cccc3cnccc23)CC1	?	2	?	-24	-3	3.7µM*
Cc1cc(C(=O)Nc2ccc(Br)cc2)cs1	?	47*	-9%	18	83*	205%
c1ccc(CNc2c3ccccc3nc3ccccc23)cc1	?	-7	?	-100*	-6	2.9µM*
COc1ccc(OC)c(S(=O)(=O)N/N=C\c2c[nH]c3ccccc23)c1	-16%	7	11µM*	12	15	3%
OC(COc1ccc(OCc2ccccc2)cc1)CN1CCCCC1 (stereo not drawn)	·	31*	?	?	74*	13%
CCCNc1ncc2c(=O)[nH][nH]c(=O)c2n1	·	·	-10%	-5	·	·
COc1ccc2nc(-c3ccccn3)[nH]c2c1	-8%	36*	6%	30	59*	17%
O=C(Nc1nc2ccccc2[nH]1)c1ccc(S(=O)(=O)N2CCOCC2)cc1	-2%	6	28%	2	22	5%
Cc1nn(Cc2c(F)c(F)c(F)c(F)c2F)c(C)c1NC(=O)c1ccc(COc2ccccc2Cl)cc1	0%	6	2%	-5	6	-1%
SMILES	Pf growth 96h	CHX counter	HCV inhibitor	HCMV antiviral	Shiga toxin inh	Pf growth 48h
Cc1oc(-c2ccc(Cl)cc2)nc1CN1C(=O)CN=C(c2ccccc2)c2cc(Cl)ccc21	·	·	·	22	·	·
CCOc1ccc(N(C(C)C(=O)NN=C2CCCCCCC2)S(C)(=O)=O)cc1 (stereo not drawn)	-3%	-5	0%	?	-8	7%
CCCCNC(=O)CSc1nc2ccsc2c(=O)n1C1CCN(C(=O)OCC)CC1	2.1µM*	-3	-19%	-4	-26	?
C/C(CC1CC(C)OC1=O)=N\NC(N)=S (stereo not drawn)	68%	-1	4%	23	-7	15%
CC(C)c1ccc(OCC(=O)N2CCN(c3ccccn3)CC2)c(Br)c1	?	10	·	5	-9	41%
Cc1ccc(C(=O)NCCc2nnc3ccc(SCC(=O)NCc4ccc(F)cc4)nn23)cc1	9.3µM*	9	15%	-6	-6	-16%
Cc1ccc(Sc2ccc(CN3CCCC3)cc2[N+](=O)[O-])cc1	?	-2	?	-27	-5	4%
COc1ccc(OCCNc2cc(N3CCCCC3)ccc2[N+](=O)[O-])cc1	?	0	?	?	20	?
O=C(/C=C/c1ccccc1)NC(NC(=S)Nc1cccc(Cl)c1)C(Cl)(Cl)Cl (stereo not drawn)	?	-2	?	-75*	11	?
CC(=O)Nc1cc2c(cc1Br)-c1ccccc1C2	·	·	?	20	·	·
Cc1ccc(CNC(=O)c2cnc3c(-c4ccc(F)cc4)c(C)nn3c2C)o1	·	·	·	-19	·	·
COc1ccc(NC(=O)c2ccc3nc[nH]c3c2)cc1	-5%	38*	10%	27	62*	3%
CCOc1ccc(C(C(=O)NC2CCCCC2)N(CCOC)C(=O)c2snc(C(N)=O)c2N)cc1 (stereo not drawn)	?	-2	8%	18	5	?
NC(=O)c1ccccc1OC1CCC1	12%	-1	8%	1	-9	8%
Cc1cc(C)c(NC(=O)C(=O)NCC(c2cccnc2)N2CCN(c3ccccc3F)CC2)c(C)c1 (stereo not drawn)	·	·	·	6	·	·
CC(=O)Nc1ccc(NC(=O)/C=C/c2ccc3c(c2)OCO3)cc1	68%	32*	?	?	23	20%
CCCCOP(=O)(c1ccc(N(C)C)cc1)C(Nc1ccccc1)c1ccccc1 (stereo not drawn)	15µM*	0	?	-18	12	?
CC1CCN(CC(C)OC(=O)c2ccc3c(c2)OCCO3)CC1 (stereo not drawn)	36%	23*	1%	-3	28	·
CN1C(=O)c2ccccc2Sc2ccc(NC(=O)NCc3cccc(Cl)c3)cc21	·	·	·	-33	·	·
CC(=O)c1cnc(Nc2ccccc2)s1	103%	34*	6%	1	44	·
Nc1nc(SCC(=O)c2cc3ccccc3o2)n[nH]1	59%	8	1%	67	29	0%
Cn1c(=O)c(C(=S)NC(=O)C2CC2)c(N)n(Cc2ccccc2)c1=O	31%	-3	-8%	·	-11	9.3µM*
